# Screens from PubChem.
# Compounds with a hit are over-represented: about 7.3% of the library has one in this group of screens.
# ELG1 genotox: qHTS screen for small molecules that induce genotoxicity in human embryonic kidney (HEK293T) cells expressing luciferase-tagged ELG1; HEK293T ELG1-luciferase reporter, luminescence, 16 h; Potency, µM (doses to about 46 µM), without a hit: top-dose activity change, positive = activation, most hits filed as activators; 1.3% of 330,000 active; AID 504466, 2011; further: % of control where 0% means no effect; nearly all actives have a fitted effect of over 60% in size
#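 After overnight (16 hr) compound treatment at 37 °C, ELG1-luciferase HEK293T cells were lysed with ONE-Glo; luminescence quantified 30 min later at room temperature.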
# NPC1 promoter act: qHTS Assay for NPC1 Promoter Activators; Potency, µM (top dose mostly 9.22 µM), without a hit: at the top dose activation, hits mostly activators; 2.4% of 320,000 active; Huh7 NPC1 promoter luciferase reporter, 24 h; AID 485313, 2010; further: % of control where 0% means no effect; nearly all actives have a fitted effect of over 60% in size
#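 NPC1 promoter–luciferase Huh7 cells; 24 h compound; luminescence.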
# FLuc counter: qHTS profiling assay for firefly luciferase inhibitor/activator using purifed enzyme and Km concentrations of substrates (counterscreen for miR-21 project); Potency, µM (titrated, usually from 57.5 µM), for inactives: top-dose activity change, negative = inhibition, usual class: inhibitors; purified FLuc, Km substrates, luminescence inhibition; AID 588342, 2011; 6.9% of 360,000 active;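 further: plate controls were vehicle for no effect and reference inhibitor for full effect; nearly all actives have a fitted effect of over 55% in size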
# Target sequence (P08659 whole entry, looked up): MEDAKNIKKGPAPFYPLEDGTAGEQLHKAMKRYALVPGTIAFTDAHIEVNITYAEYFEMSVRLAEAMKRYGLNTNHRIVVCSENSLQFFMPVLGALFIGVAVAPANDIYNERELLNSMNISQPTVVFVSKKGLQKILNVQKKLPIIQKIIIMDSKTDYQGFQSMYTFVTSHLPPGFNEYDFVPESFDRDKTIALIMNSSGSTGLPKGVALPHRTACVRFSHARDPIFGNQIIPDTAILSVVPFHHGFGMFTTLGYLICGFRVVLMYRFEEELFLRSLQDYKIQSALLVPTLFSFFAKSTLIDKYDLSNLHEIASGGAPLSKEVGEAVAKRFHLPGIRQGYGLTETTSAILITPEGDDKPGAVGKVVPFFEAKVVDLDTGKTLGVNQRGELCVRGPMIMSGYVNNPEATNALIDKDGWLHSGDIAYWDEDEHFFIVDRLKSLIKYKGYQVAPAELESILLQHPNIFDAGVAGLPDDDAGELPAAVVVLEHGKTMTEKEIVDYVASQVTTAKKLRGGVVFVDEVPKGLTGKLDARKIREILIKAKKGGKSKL
#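 Purified P. pyralis luciferase, 10 nM final, with Km-level 10 uM D-luciferin and 10 uM ATP in 50 mM Tris acetate pH 7.5, 10 mM Mg acetate, 0.01% Tween-20, 0.05% BSA; 6-point qHTS titration about 60 µM downward; luminescence read.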
# SMN2 splice enh: qHTS Assay for Enhancers of SMN2 Splice Variant Expression. Potency, µM (doses to about 46.1 µM), for inactives: at the highest dose activity change, positive = activation, usual class: activators. HEK293 SMN2-luciferase splicing reporter, luminescence, 30-36 h. 2.8% of 210,000 active. AID 1458, 2008; further: % of control where 0% means no effect; nearly all actives have a fitted effect of over 55% in size
#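 qHTS luciferase splicing reporter: luminescence rises when SMN2 exon 7 is included in transfected HEK293 cells. Compound exposure lasted 30-36 h at 37C, with 4.5 mM final sodium butyrate as control, followed by a ONE-Glo read.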
# Luc counter: Counterscreen for Luciferase (Kinase-Glo TM) Inhibition | 0.28% of 200,000 active | Luciferin 4-monooxygenase (Photuris pensylvanica), Q27757 | Kinase-Glo luciferase, ATP luminescence, 8 min | Potency, µM (doses to about 38.3 µM), for inactives: at the highest dose activity change, negative = inhibition, hits mostly inhibitors; further: on the % scale 0 is the no-effect control and ±100 the full control effect; nearly all actives have a fitted effect of over 60% in size
#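 Luminescence was the read-out, taken after 8-minute incubation at ambient temperature. Luciferase turned over luciferin with 10 uM ATP in imidazole pH 7.2 buffer containing KCl, MgCl2, Tween 20 and BSA.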
# Rab9 promoter act: qHTS Assay for Rab9 Promoter Activators. Huh7 Rab9 promoter-luciferase reporter, luminescence, 24 h. Potency, µM (titrated, usually from 9.22 µM), inactives show at the highest dose activation, negative = inhibition, usual class: activators. 2.8% of 320,000 active. AID 485297, 2010; further: % of control where 0% means no effect; nearly all actives have a fitted effect of over 60% in size
#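 Luminescence from Amplite-detected luciferase (10 minutes, ambient) reports Rab9 promoter activation. Before that, stable Rab9-luciferase Huh7 cells (1500/well, reduced-serum OP-MEM I plus 10% FBS) were exposed to compound for 24 hours at 37C.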
# The depositor's hits bear a star; ? = inconclusive; · = no result given; [ ] = another dose, or the depositor's remark. The call rests on the fitted dose curve; in most records, active means well fitted curve in the direction sought with a large enough effect; inconclusive means small, poorly fitted or top-dose-only effect, or another doubt; inactive means no such curve, though single readings can be large; an effect the other way counts as inactive or inconclusive. Potency means the concentration at half of the fitted maximal effect.
SMILES,ELG1 genotox,NPC1 promoter act,FLuc counter,SMN2 splice enh,Luc counter,Rab9 promoter act
CN(C)C(=O)c1ccc2c(c1[N+](=O)[O-])C(=O)c1ccccc1C2=O,8%,?,4%,11µM*,1%,?
COc1cc(C)ccc1OCCCCOc1ccccc1C(C)=O,6%,1%,?,-45%,1%,-5%
O=C(CSCc1ccc(F)cc1)Nc1nc2c(s1)CCCC2,-1%,-5%,-12%,-6%,11%,7%
Nc1nc2ccccc2n1/N=C/c1ccc(Br)cc1,16µM*,?,?,35µM*,-3%,?
C#Cc1cccc(Nc2ncnc3cc(OC)c(OC)cc23)c1,·,·,·,8%,·,·
COc1ccc(-c2cc(C)nc3c(-c4ccccc4)cnn23)cc1,0.65µM*,0.5µM*,0.67µM*,?,-1%,0.56µM*
Cc1cccc(NC(=O)Nc2ccncc2)c1,7%,12%,17µM*,?,-4%,17%
N#C/C(=C(/O)COc1ccccc1)c1nc2ccccc2s1,-6%,-1%,19µM*,2%,1%,-1%
Cc1ccc(Cn2c(/C=C/c3ccco3)nc3ccccc32)cc1,?,?,11µM*,·,-27%,?
CCOc1ccc(-c2nc(CSCC(=O)NCC3CCCO3)c(C)o2)cc1 (centres undefined),0%[9.26 µM],0%,17µM*,·,·,3%
Cc1ccc(/C(N)=N/OC(=O)C23CC4CC(CC(C4)C2)C3)cc1,4%,24%,9.5µM*,-15%,1%,?
COc1ccccc1N1CCN(C(=O)Cn2ncc3ccsc3c2=O)CC1,·,·,5%,21%,·,·
O=C(Nc1nc2ccsc2c(=O)s1)c1ccco1,?,?,15µM*,·,·,?
Cc1cnc(NC(=O)COc2ccccc2Cl)s1,?,0.1µM*,0.27µM*,0.79µM*,-23%,0.25µM*
O=c1c2ccccc2nc(/C=C/c2ccc(Cl)cc2)n1CCO,2%,-3%,-4%,·,·,-1%
COc1ccc(CC(=O)OCC(=O)Nc2ccc(C(=O)Nc3ccc(OC)cc3)cc2)cc1,12%,13%,-2%,·,·,16%
COc1cc(-c2nc3ncccn3c2Nc2ccc(C)cc2C)ccc1O,·,·,-17%,3%,·,·
CCOc1ccc(C(=O)N/N=C(\c2ccccc2)c2ccccn2)cc1,6%,-22%,19µM*,-63%,0%,-19%
COc1ccc(-n2cc(-c3ccc(Cl)cc3)[nH]c2=S)cc1,6%,28%,-12%,·,·,1.3µM*
COc1cc2c(cc1OC)C(c1ccc(N)cc1)=NNC(=O)C2,·,·,·,21%,-2%,·
COc1cc(/C=N/NC(=O)c2ccccn2)ccc1OC(=O)c1ccc(Br)cc1,?,?,-8%,·,·,24%
COc1cc(N)ccc1NC(=O)c1cc2ccccc2o1,?,4µM*,11µM*,·,·,3.2µM*
c1cncc(CSc2ccc(-c3cccnc3)nn2)c1,3%,0%,-9%,11%,-1%,-2%
Cn1c(-c2ccc(F)cc2)cnc1SCC(=O)N1CCCCC1,2.6µM*,0.56µM*,2.7µM*,8.9µM*,-2%,0.5µM*
NC(=O)COC(=O)/C=C/c1ccccc1[N+](=O)[O-],-1%,-1%,-2%,13%,2%,-2%
SMILES,ELG1 genotox,NPC1 promoter act,FLuc counter,SMN2 splice enh,Luc counter,Rab9 promoter act
COc1ccc(-c2oc3cccnc3c2/C=C/c2ccc(OC)c(OC)c2)cc1,2%,2%,7.6µM*,·,·,3%
Nc1ccccc1-c1nc2ccccc2[nH]1,10µM*,4µM*,12µM*,?,-8%,6.3µM*
CCCNC(=O)CCSc1nc(-c2ccc3c(c2)OCO3)cc(C(F)(F)F)n1,·,·,0%,-3%,·,·
COc1ccccc1CNC(=O)C(NS(=O)(=O)c1ccc2c(c1)CCN2C(C)=O)C(C)C (centres undefined),·,·,-3%,3%,·,·
N=C1C(c2nc3ccccc3[nH]2)=C(O)CN1C1CCCCC1,?,3.2µM*,?,·,·,2µM*
COc1ccc2cc(C#N)c(SCC(=O)N3CCCC3)nc2c1,?,-1%,-5%,19%,0%,0%
Cc1ccc(C(=O)N2CCN(c3ccccc3F)CC2)cc1NC(=O)c1nsc2ccccc12,·,·,-13%,·,·,·
Cn1c(SCC(=O)N2CCN(c3ccccc3)CC2)nnc1-c1c[nH]c2ccccc12,-17%,0%,-3%,-56%,1%,-5%
CC1SCC(=NOCc2ccccc2)CS1 (centres undefined),?,?,19µM*,·,·,?
COc1ccc(OC(=O)c2c(C)nn(-c3ccccc3)c2C)cc1,?,?,15µM*,·,·,?
COc1cc(OC)c(OC)cc1CN1CCc2nc(N3CCN(c4ccccc4F)CC3)ncc2C1,·,·,-7%,·,·,·
Cc1nc2ccccc2nc1OCc1ccccc1,5%,-1%,?,-19%,0%,2%
COc1ccccc1CCNC(=O)Cn1c(=O)oc2ccccc21,-8%,-7%,15µM*,·,·,4%
CC(C)(C)OC(=O)N1CCC(c2c(C(=O)NCCc3ccccc3)cnn2-c2ccc(F)cc2)CC1,·,·,2%,·,·,·
Cc1cnc(C(=O)OCC(=O)N2CCc3ccccc3C2)cn1,0%,1%,0%,-9%,-2%,0%
O=S(=O)(Nc1cccc(-c2ccc(N3CCCC3)nn2)c1)c1ccc(F)c(C(F)(F)F)c1,·,·,19µM*,·,·,·
Cn1ccc2cc(-c3ccc4ncnc(NCc5cccnc5)c4c3)ccc21,·,-3%,19µM*,·,·,-2%
N/C(=N\OC(=O)c1ccc(Cl)cc1)c1[nH]ncc1Br,?,?,0.13µM*,·,·,3.2µM*
